Test results taken from PubChem BioAssay (EPA / NIEHS).
Where “and” joins values, the source holds several entries; their conditions need not be identical. Identical values can stand only once. Calls of active or inactive are those of the source. Rule for the calls: active = hit-call score of the fitted dose curve at least 0.9, where 1 is the maximum; inactive = score below 0.9.

Read-out: Monokine induced gamma interferon (MIG), CXCL9 (gene 4283)
Assay: BSK_hDFCGF_MIG: BioMAP Diversity Plus: hDFCGF Assay for Monokine induced gamma interferon (MIG) Biomarker Activity (AID 2283063)
Details: primary human foreskin fibroblasts; actives raise or lower the signal
Method in brief: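 Endpoint derived by bidirectional fitting relative to DMSO; MIG quantified via ELISA in primary human foreskin fibroblasts harvested 24 h after dosing.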

| Structure (SMILES) | outcome | AC50 |
| --- | --- | --- |
| C[Si](C)(C)C(F)(F)C(F)(F)C(F)(F)F | inactive | – |
| O=C(NO)C1(NS(=O)(=O)c2ccc(Oc3ccc(F)cc3)cc2)CCOCC1 | inactive | – |
| O=C1CN(N=Cc2ccc([N+](=O)[O-])o2)C(=O)N1 | inactive | – |
| OC(Cn1cncn1)(Cn1cncn1)c1ccc(F)cc1F | inactive | – |
| O=S(=O)(O)CCC(F)(F)C(F)(F)C(F)(F)C(F)(F)C(F)(F)C(F)(F)F | inactive | – |
| OC(CCl)CCl | inactive | – |
| OCc1ccccc1 | inactive | – |
| c1ccc(C(O[C@@H]2CCCN(CCc3ccc4c(c3)OCO4)C2)c2ccccc2)cc1 | inactive | – |
| O=C(Cl)C(F)(F)C(F)(F)C(F)(F)C(=O)Cl | inactive | – |
| CCCCCCCC/C=C\CCCCCCCC(=O)OC[C@@H](O)[C@H]1OC[C@H](O)[C@H]1O | inactive | – |
| CCCCCCCCN(C)C | inactive | – |
| COS(C)(=O)=O | inactive | – |
| CCCc1ccccc1 | inactive | – |
| COc1cc2c(c(OC)c1OC)-c1ccc(OC)c(=O)cc1[C@@H](NC(C)=O)CC2 | inactive | – |
| COCc1nnc(-c2ccc[n+]([O-])c2)n1-c1c(Cl)c(Cl)cc2[nH]c(=O)c(=O)[nH]c12 | inactive | – |
| CNC(C)=O | inactive | – |
| CCCCOC(=O)c1ccccc1 | inactive | – |
| OC[C@H]1O[C@@H]2O[C@H]3[C@H](O)[C@@H](O)[C@@H](O[C@H]4[C@H](O)[C@@H](O)[C@@H](O[C@H]5[C@H](O)[C@@H](O)[C@@H](O[C@H]6[C@H](O)[C@@H](O)[C@@H](O[C@H]7[C@H](O)[C@@H](O)[C@@H](O[C@H]1[C@H](O)[C@H]2O)O[C@@H]7CO)O[C@@H]6CO)O[C@@H]5CO)O[C@@H]4CO)O[C@@H]3CO | inactive | – |
| O=C(O)[C@H](O)[C@@H](O)C(=O)O | inactive | – |
| FC(F)(F)COC(OCC(F)(F)F)OCC(F)(F)F | inactive | – |
| OCCNCCO | inactive | – |
| Cn1cc[nH]c1=S | inactive | – |
| O=C(O)c1cccc(C(=O)O)c1 | inactive | – |
| CCCCCCCC1CCC(=O)O1 (stereo unspecified) | inactive | – |
| c1ccc2ncccc2c1 | inactive | – |
| OC(O)(C(F)C(O)(O)C(F)(F)F)C(F)(F)F | – | 30 µM (active) and 36.3 µM (active) |
| CCc1ccc(O)c(C(C)(C)C)c1 | – | 32.6 µM (active) |

Read-out: Matrix Metallopeptidase 1 (MMP1), MMP1 (gene 4312)
Assay: BSK_hDFCGF_MMP1: BioMAP Diversity Plus: hDFCGF Assay for Matrix Metallopeptidase 1 (MMP1) Biomarker Activity (AID 2283064)
Details: primary human foreskin fibroblasts; actives raise or lower the signal
Method in brief: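 hDFCGF primary fibroblasts (human foreskin); chemical added; 24 h; MMP1 by ELISA; bidirectional fit vs DMSO.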

| Structure (SMILES) | outcome | AC50 |
| --- | --- | --- |
| C[Si](C)(C)C(F)(F)C(F)(F)C(F)(F)F | inactive | – |
| O=C(NO)C1(NS(=O)(=O)c2ccc(Oc3ccc(F)cc3)cc2)CCOCC1 | inactive | – |
| O=C1CN(N=Cc2ccc([N+](=O)[O-])o2)C(=O)N1 | inactive | – |
| OC(Cn1cncn1)(Cn1cncn1)c1ccc(F)cc1F | inactive | – |
| O=S(=O)(O)CCC(F)(F)C(F)(F)C(F)(F)C(F)(F)C(F)(F)C(F)(F)F | inactive | – |
| OC(CCl)CCl | inactive | – |
| OCc1ccccc1 | inactive | – |
| c1ccc(C(O[C@@H]2CCCN(CCc3ccc4c(c3)OCO4)C2)c2ccccc2)cc1 | inactive | – |
| O=C(Cl)C(F)(F)C(F)(F)C(F)(F)C(=O)Cl | inactive | – |
| CCCCCCCC/C=C\CCCCCCCC(=O)OC[C@@H](O)[C@H]1OC[C@H](O)[C@H]1O | inactive | – |
| CCCCCCCCN(C)C | inactive | – |
| COS(C)(=O)=O | inactive | – |
| CCCc1ccccc1 | inactive | – |
| COc1cc2c(c(OC)c1OC)-c1ccc(OC)c(=O)cc1[C@@H](NC(C)=O)CC2 | – | 2.82 µM (active) |
| COCc1nnc(-c2ccc[n+]([O-])c2)n1-c1c(Cl)c(Cl)cc2[nH]c(=O)c(=O)[nH]c12 | inactive | – |
| CNC(C)=O | inactive | – |
| CCCCOC(=O)c1ccccc1 | inactive | – |
| OC[C@H]1O[C@@H]2O[C@H]3[C@H](O)[C@@H](O)[C@@H](O[C@H]4[C@H](O)[C@@H](O)[C@@H](O[C@H]5[C@H](O)[C@@H](O)[C@@H](O[C@H]6[C@H](O)[C@@H](O)[C@@H](O[C@H]7[C@H](O)[C@@H](O)[C@@H](O[C@H]1[C@H](O)[C@H]2O)O[C@@H]7CO)O[C@@H]6CO)O[C@@H]5CO)O[C@@H]4CO)O[C@@H]3CO | inactive | – |
| O=C(O)[C@H](O)[C@@H](O)C(=O)O | inactive | – |
| FC(F)(F)COC(OCC(F)(F)F)OCC(F)(F)F | inactive | – |
| OCCNCCO | inactive | – |
| Cn1cc[nH]c1=S | inactive | – |
| O=C(O)c1cccc(C(=O)O)c1 | inactive | – |
| CCCCCCCC1CCC(=O)O1 (stereo unspecified) | inactive | – |
| c1ccc2ncccc2c1 | inactive | – |
| OC(O)(C(F)C(O)(O)C(F)(F)F)C(F)(F)F | inactive | – |
| CCc1ccc(O)c(C(C)(C)C)c1 | – | 31.8 µM (active) |

Read-out: Vascular cell adhesion molecule 1 (VCAM1), VCAM1 (gene 7412)
Assay: BSK_hDFCGF_VCAM1: BioMAP Diversity Plus: hDFCGF Assay for Vascular cell adhesion molecule 1 (VCAM1) Biomarker Activity (AID 2283065);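 for AC50: VCAM-1 protein level quantified by ELISA after 24 h chemical exposure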
Details: primary human foreskin fibroblasts; actives raise or lower the signal
Method in brief: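 Measured after 24 h chemical treatment of primary human skin fibroblasts, VCAM-1 was detected by ELISA and concentration-response analysed in both directions versus DMSO vehicle.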

| Structure (SMILES) | outcome | AC50 |
| --- | --- | --- |
| C[Si](C)(C)C(F)(F)C(F)(F)C(F)(F)F | inactive | – |
| O=C(NO)C1(NS(=O)(=O)c2ccc(Oc3ccc(F)cc3)cc2)CCOCC1 | inactive | – |
| O=C1CN(N=Cc2ccc([N+](=O)[O-])o2)C(=O)N1 | inactive | – |
| OC(Cn1cncn1)(Cn1cncn1)c1ccc(F)cc1F | inactive | – |
| O=S(=O)(O)CCC(F)(F)C(F)(F)C(F)(F)C(F)(F)C(F)(F)C(F)(F)F | inactive | – |
| OC(CCl)CCl | inactive | – |
| OCc1ccccc1 | inactive | – |
| c1ccc(C(O[C@@H]2CCCN(CCc3ccc4c(c3)OCO4)C2)c2ccccc2)cc1 | – | 8.8 µM (active) |
| O=C(Cl)C(F)(F)C(F)(F)C(F)(F)C(=O)Cl | inactive | – |
| CCCCCCCC/C=C\CCCCCCCC(=O)OC[C@@H](O)[C@H]1OC[C@H](O)[C@H]1O | inactive | – |
| CCCCCCCCN(C)C | inactive | – |
| COS(C)(=O)=O | inactive | – |
| CCCc1ccccc1 | inactive | – |
| COc1cc2c(c(OC)c1OC)-c1ccc(OC)c(=O)cc1[C@@H](NC(C)=O)CC2 | – | 2.32 µM (active) |
| COCc1nnc(-c2ccc[n+]([O-])c2)n1-c1c(Cl)c(Cl)cc2[nH]c(=O)c(=O)[nH]c12 | inactive | – |
| CNC(C)=O | inactive | – |
| CCCCOC(=O)c1ccccc1 | inactive | – |
| OC[C@H]1O[C@@H]2O[C@H]3[C@H](O)[C@@H](O)[C@@H](O[C@H]4[C@H](O)[C@@H](O)[C@@H](O[C@H]5[C@H](O)[C@@H](O)[C@@H](O[C@H]6[C@H](O)[C@@H](O)[C@@H](O[C@H]7[C@H](O)[C@@H](O)[C@@H](O[C@H]1[C@H](O)[C@H]2O)O[C@@H]7CO)O[C@@H]6CO)O[C@@H]5CO)O[C@@H]4CO)O[C@@H]3CO | inactive | – |
| O=C(O)[C@H](O)[C@@H](O)C(=O)O | inactive | – |
| FC(F)(F)COC(OCC(F)(F)F)OCC(F)(F)F | inactive | – |
| OCCNCCO | inactive | – |
| Cn1cc[nH]c1=S | inactive | – |
| O=C(O)c1cccc(C(=O)O)c1 | inactive | – |
| CCCCCCCC1CCC(=O)O1 (stereo unspecified) | inactive | – |
| c1ccc2ncccc2c1 | inactive | – |
| OC(O)(C(F)C(O)(O)C(F)(F)F)C(F)(F)F | – | 1.12 µM (active) and 13 µM (active) |
| CCc1ccc(O)c(C(C)(C)C)c1 | – | 30.4 µM (active) |
